KB-V1 MDR tox: qHTS assay for MDR1-selective chemotherapeutics: Primary screen using the drug-selected MDR subline cells KB-V1. 3.4% of 400,000 active. AID 1347076, 2019. KB-V1 MDR cells viability, CellTiter-Glo, 72 h. Potency, µM (doses to about 46.1 µM), hits mostly cytotoxic; further: on the % scale 0 is the no-effect control and ±100 the full control effect; nearly all actives have a fitted effect of over 60% in size
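KB-V1, DMEM (no phenol red) + 10% FBS; cpd pin-transferred, titration series; 72 h, 37 degrees C; CellTiter-Glo, luminescence. Data normalized, curve-fit.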
MCF10A rereplic: A quantitative high throughput screen for small molecules that induce DNA re-replication in MCF 10a normal breast cells. MCF 10A DNA re-replication, Hoechst nuclear intensity, 48 h. Potency, µM (highest dose often 46.1 µM), for inactives: at the highest dose activity, positive = re-replication, actives largely listed as activators. 2.9% of 350,000 active. AID 624296, 2012; further: % of control where 0% means no effect; nearly all actives have a fitted effect of over 50% in size
VP16 counter: VP16 counterscreen qHTS for inhibitors of ROR gamma transcriptional activity; Drosophila S2 Gal4-VP16 UAS-luciferase, luminescence, 20 h; Potency, µM (series often up to 53.6 µM), for inactives: top-dose activity, negative = inhibition, actives largely listed as inhibitors; 3.5% of 310,000 active;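 further: Gal4-VP16 expression switched on by copper sulfate through the metallothionein promoter; on the % scale 0 is the no-effect control and ±100 the full control effect; nearly all actives have a fitted effect of over 50% in size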
KB-3-1 tox: qHTS assay for MDR1-selective chemotherapeutics: Primary screen using the parental adenocarcinoma cell KB-3-1; KB-3-1 viability, CellTiter-Glo ATP luminescence, 72 h; Potency, µM (series often up to 46.1 µM), usual class: cytotoxic; 1.4% of 400,000 active; AID 1347075, 2019; further: on the % scale 0 is the no-effect control and ±100 the full control effect; nearly all actives have a fitted effect of over 60% in size
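Cytotoxicity in the drug-sensitive parental line KB-3-1 was scored as loss of CellTiter-Glo luminescence following 72 h incubation with compound. Values come from curve fitting of normalized concentration-response data.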
RORgamma inh: qHTS for inhibitors of ROR gamma transcriptional activity; Drosophila S2 Gal4-RORgamma UAS-luciferase reporter, 20 h; Potency, µM (titrated, usually from 53.6 µM), for inactives: at the top dose activity change, negative = inhibition, most hits filed as inhibitors; 5.4% of 310,000 active; Nuclear receptor ROR-gamma (Mus musculus), P51450; further: on the % scale 0 is the no-effect control and ±100 the full control effect; nearly all actives have a fitted effect of over 60% in size
Target sequence (P51450 whole entry, looked up, the tested form may be a part): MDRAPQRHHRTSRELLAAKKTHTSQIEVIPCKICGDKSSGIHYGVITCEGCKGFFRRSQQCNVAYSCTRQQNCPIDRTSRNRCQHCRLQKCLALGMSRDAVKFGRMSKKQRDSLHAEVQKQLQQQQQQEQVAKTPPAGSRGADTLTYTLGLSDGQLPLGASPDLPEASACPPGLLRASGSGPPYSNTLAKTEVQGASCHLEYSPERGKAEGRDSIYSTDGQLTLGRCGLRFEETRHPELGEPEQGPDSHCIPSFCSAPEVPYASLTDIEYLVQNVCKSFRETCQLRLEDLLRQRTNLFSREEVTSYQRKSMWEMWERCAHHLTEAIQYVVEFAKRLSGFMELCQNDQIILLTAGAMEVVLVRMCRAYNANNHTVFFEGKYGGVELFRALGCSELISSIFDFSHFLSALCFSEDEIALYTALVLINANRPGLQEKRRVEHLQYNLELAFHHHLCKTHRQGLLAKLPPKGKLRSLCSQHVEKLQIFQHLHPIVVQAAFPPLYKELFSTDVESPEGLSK
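Compounds are pin-transferred onto Drosophila Schneider cells expressing a copper-inducible Gal4–ROR gamma transactivation domain fusion. After 1 hr, copper sulfate is added to 700 uM final; luciferase is read 20 hr later.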
SW480 rerep: A quantitative high throughput screen for small molecules that induce DNA re-replication in SW480 colon adenocarcinoma cells. SW480 DNA re-replication, Hoechst DNA content imaging, 48 h. Potency, µM (series often up to 46.1 µM), for inactives: at the top dose re-replication activation, most hits filed as activators. 1.8% of 340,000 active; further: % of control where 0% means no effect; nearly all actives have a fitted effect of over 55% in size
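Image-based DNA-content assay: after two days of treatment, nuclei were labelled with the DNA dye Hoechst and imaged, and hits were compounds raising the count of nuclei showing high fluorescence intensity.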
Starred values were filed as active, the others as inactive; i = inactive; ? = inconclusive; · = no result shown; [ ] = remark or other dose. In the library only some 10% were active in any assay of this set; here they are far more common. The call rests on the fitted dose curve; in most records, active means well fitted curve in the direction sought with a large enough effect; inconclusive means small, poorly fitted or top-dose-only effect, or another doubt; inactive means no such curve, though single readings can be large; an effect the other way counts as inactive or inconclusive. Potency means the concentration at half of the fitted maximal effect.

SMILES	KB-V1 MDR tox	MCF10A rereplic	VP16 counter	KB-3-1 tox	RORgamma inh	SW480 rerep
N#C/C(=C(/O)c1ccc(Cl)c([N+](=O)[O-])c1)c1nc2ccccc2[nH]1	i	-8.2%	?	?	12.6µM*	12.1%
COc1ccccc1CNC(=O)c1ccc2c(c1)nc(C)n2-c1ccccc1OC	i	·	·	i	·	·
CCOC(=O)c1cnc2ccc(OCC)cc2c1N1CCN(c2ccccc2OC)CC1	?	18.4µM*	11.9%	?	-26.2%	-6.3%
COc1ccccc1NC(=S)NC1CCC(CC2CCC(NC(=S)Nc3ccccc3OC)CC2)CC1 (stereo not drawn)	i	?	3.16µM*	i	3.55µM*	-10.7%
CC(=O)Nc1ccc(-n2cc(-c3ccccc3)[nH]c2=S)cc1	i	-13.3%	-3.2%	i	?	0.6%
COc1ccccc1-n1cc(-c2ccccc2)[nH]c1=S	i	-6.9%	20µM*	i	3.98µM*	?
Clc1ccc(-n2nnnc2Sc2ncnc3sccc23)cc1	?	10.3µM*	·	?	·	6.51µM*
Oc1ccc(Br)cc1/C=N/n1cnc2ccccc21	14.6µM*	?	?	i	?	1.6%
O=C(CSc1nnc(-c2ccccc2)c(-c2ccccc2)n1)N1CCc2ccccc21	?	?	5.2%	?	3.16µM*	2.7%
Cc1nc2c3cccnc3nn2c(C)c1CCC(=O)NCc1ccccc1	i	·	·	i	·	·
CC1=Nc2ccccc2/C1=C/c1c(C)[nH]c2ccccc12	i	0.82µM*	·	?	·	10.3µM*
CC(=O)NC1=C(Nc2ccc(N(C)C)cc2)C(=O)c2ccccc2C1=O	i	8.3%	-18.3%	i	-59.4%	17.8%
COc1ccc(/C=C2/SC(=S)NC2=O)cc1OCc1ccccc1	i	?	17.8µM*	i	?	23.6%
COc1ccccc1N1CCN(/N=C\c2ccccc2)CC1	i	-2.4%	22.9%	i	5.0%	-10.8%
c1csc(-c2nc(NCC3CCCO3)c3ccccc3n2)c1 (stereo not drawn)	i	8.0%	-16.3%	i	?	0.5%
O=C(N/N=C/c1ccc[nH]1)c1cc(-c2ccc(Cl)cc2)nc2ccccc12	?	?	5.62µM*	?	1.41µM*	?
CCCOc1ccc2ccccc2c1/C=N/n1c(C)nnc1-n1nc(C)cc1C	5.8µM*	10.3µM*	1.0%	5.17µM*	0.0%	20.6µM*
Cn1cc(-c2nc3cncnc3n(Cc3ccccc3Cl)c2=O)c2ccccc21	·	·	7.6%	·	-19.2%	·
Clc1cccc(-c2nnc(-c3ccccc3)o2)c1	?	16.4µM*	?	?	-38.0%	-0.4%
CN(C)c1nc(SCCOC(=O)Nc2ccccc2)nc(N(C)C)n1	14.6µM*	1.0%	-1.6%	i	23.4%	-5.9%
CCc1ccc(NC(=S)NC(=O)CC(C)C)cc1	i	1.6%	1µM*	i	1.12µM*	10.4%
O=C(Nc1ccc(Cl)cc1)c1cc(S(=O)(=O)N2CCOCC2)cs1	9.2µM*	28.1%	17.0%	?	32.5%	-1.1%
N#CC(C(=O)C1CCCCC1)c1nc2ccccc2[nH]1 (stereo not drawn)	i	?	7.94µM*	i	3.55µM*	?
COc1ccc(CCNC(=O)c2nc(-c3ccc(Cl)cc3)n3c2CCCCC3)c(OC)c1	i	·	·	i	·	·
COc1ccccc1CNC(=O)C1CCN(S(=O)(=O)c2ccc3[nH]c(=O)ccc3c2)CC1	i	·	·	i	·	·
SMILES	KB-V1 MDR tox	MCF10A rereplic	VP16 counter	KB-3-1 tox	RORgamma inh	SW480 rerep
CC1=C(C(=O)Nc2ccc(Cl)cc2)C(C(C)C)n2nc(SCc3ccc(Cl)cc3)nc2N1 (stereo not drawn)	i	·	·	i	·	·
CCCCC/C=C\C\C=C/C=C/C=C/[C@@H](SCC(NC(C)=O)C(=O)O)[C@@H](O)CCCC(=O)O (stereo partly drawn)	·	·	2.3%	·	40.6%	·
N#CC1(NC(=O)CSc2nc3ccccc3s2)CCCCC1	16.4µM*	21.5%	·	i	·	-2.4%
C[n+]1ccnc2ccccc21	10.3µM*	·	·	4.11µM*	·	·
COC(=O)C1=CN(c2ccc(Oc3ccccc3)cc2)C(N)=C(C#N)C1c1cccc(F)c1 (stereo not drawn)	i	·	·	i	·	·
COc1ccc(/C=N/NC(=O)c2ccccc2NC(=O)c2ccco2)c(OC)c1	?	-2.0%	-22.3%	i	?	-1.4%
CCOc1cc(NC(=S)NCC2CCCO2)c(OCC)cc1NC(=O)CC(C)C (stereo not drawn)	i	3.0%	-13.3%	i	11.2µM*	-1.2%
COc1ccc(S(=O)(=O)NCc2ccccn2)cc1NC(=O)c1ccc(C)cc1	?	?	·	9.2µM*	·	2.5%
CNC(=S)N1N=C(c2ccc(C)cc2)CC1c1ccc(Cl)cc1 (stereo not drawn)	i	14.5%	-1.7%	i	12.6µM*	0.8%
COCCNC(=S)NNC(=O)c1cc(C2CC2)nc2ccccc12	i	12.6%	-27.0%	i	11.2µM*	-5.0%
COc1ccc2c3c(n(C(=O)OC(C)(C)C)c2c1)C1CC=C(COC(C)=O)CN1CC3 (stereo not drawn)	?	·	·	i	·	·
COc1ccc(CCNC(=O)c2ccc(F)c(S(=O)(=O)N3CCCCC3)c2)cc1	i	·	·	i	·	·
O=S1(=O)CCC(NC(=S)Nc2ccccc2)C1 (stereo not drawn)	i	1.1%	4.8%	i	12.4%	4.11µM*
CCOc1ccccc1NS(=O)(=O)c1c(C(=O)OC)sc2cccc(F)c12	i	·	·	i	·	·
Oc1ccc(C[C@H]2CN([C@@H](Cc3ccccc3)CN3CCC[C@@H]3CN3C(=S)NC[C@@H]3Cc3ccccc3)C(=S)N2CC2CCCCC2)cc1	i	·	·	i	·	·
CCC(C)c1ccc(NC(=S)NC2CCN(Cc3ccccc3)CC2)cc1 (stereo not drawn)	?	?	7.08µM*	?	7.08µM*	?
COc1cccc(NC(=O)C(=O)NCC(c2cccnc2)N2CCN(c3ccccc3)CC2)c1 (stereo not drawn)	i	·	·	i	·	·
CCCNC(=S)N1CCC(Cc2ccccc2)CC1	i	10.8%	-28.2%	i	?	1.3%
Cc1ccccc1NC(=O)/C=C/c1ccc([N+](=O)[O-])s1	?	1.64µM*	3.16µM*	?	4.47µM*	0.164µM*

Screening results deposited in PubChem by National Center for Advancing Translational Sciences (NCATS).
